Assay outcomes as filed in PubChem BioAssay.
Shown are actives, neighbours in structure and some others; about 3.9% of the full set was active somewhere.
Rtt109 Vps75 – inhibitors of C. albicans Rtt109/Vps75 HAT, primary screen, biochemical, ThioGlo CoA-SH fluorescence, plate reader | purified Rtt109/Vps75, 4 h | Histone acetyltransferase RTT109 (Candida albicans (strain SC5314 / ATCC MYA-2876)), … | inhibition, % at 34.9 µM | 0.16% of 330,000 active;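 active = inhibition of at least 50% in every replicate; inconclusive = best replicate reaches 50% inhibition but some replicates fall short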
Target sequence (Q5AAJ8 whole entry, looked up): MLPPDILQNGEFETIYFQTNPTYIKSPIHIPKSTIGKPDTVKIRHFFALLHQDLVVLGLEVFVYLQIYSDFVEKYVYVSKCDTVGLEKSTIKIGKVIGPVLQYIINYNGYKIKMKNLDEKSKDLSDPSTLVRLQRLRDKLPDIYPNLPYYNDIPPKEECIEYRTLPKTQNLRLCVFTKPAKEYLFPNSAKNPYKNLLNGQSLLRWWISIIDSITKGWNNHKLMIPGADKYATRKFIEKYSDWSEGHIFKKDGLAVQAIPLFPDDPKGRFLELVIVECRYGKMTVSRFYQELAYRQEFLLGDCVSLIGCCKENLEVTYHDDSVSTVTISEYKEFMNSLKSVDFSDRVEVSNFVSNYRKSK
SKKanGAS inh – S. pyogenes SKKanGAS growth inhibitors in kanamycin, primary screen, streptokinase expression inhibitor project, SKKanGAS strain, BacTiter-Glo luminescence | 6 h | inhibition, % at 7.5 µM | 1.3% of 300,000 active | AID 1662, 2009;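 active = mean replicate score, as percent of positive control median, at least 50; inconclusive = mean below 50 but one replicate at or above 50; inactive = mean and every replicate below 50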;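 note: strain carries kanamycin resistance gene driven by streptokinase promoter and grows in 40 µg/ml kanamycin; loss of luminescence reflects streptokinase promoter inhibition or plain growth inhibition; 0% = median of DMSO wells and 100% = positive control at its reference dose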
PHOSPHO1 block – PubChem AID 1565; Phosphoethanolamine/phosphocholine phosphatase (Homo sapiens), Q8TCT1; recombinant PHOSPHO1, absorbance phosphatase assay; inhibition, % at 13.3 µM; 1.1% of 290,000 active; in the data active = inhibition above about 60%
TPT1 inhibitor – Candida albicans TPT1 enzyme inhibitors, primary screen, biochemical, fluorescence polarization | 0.81% of 300,000 active | AID 1962, 2009 | inhibition, % at 5 µM | tRNA 2'-phosphotransferase TPT1 (Candida albicans SC5314) | recombinant caTPT1, FP RNA substrate dephosphorylation;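 active = inhibition above the mean of all tested compounds plus 3 SD, set per screening campaign, cut at about 24% in these data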;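 note: plate controls were DMSO alone for no effect and ferristatin control at 100 nM for full effect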
Platelet DG rel – inhibitors of platelet dense granule secretion, primary screen, cell-based, MLPCN, human platelets; human platelet-rich plasma, SFLLRN dense granule ATP release, luminescence; inhibition, %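 (compounds screened at 7.5 µM in platelet-rich plasma)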; 0.22% of 300,000 active; AID 1663, 2009;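 active = mean replicate score, as percent of positive control, at or above 50; inconclusive = mean below 50 but at least one replicate at or above 50; inactive = mean and every replicate below 50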
WT yeast gro inh – growth inhibition of WT strain, primary screen, mitochondrial fusion inhibitor project, WT and mutant strains, chemical genetic | inhibition, % at 10 µM | 2.1% of 190,000 active | mitochondrial fusion phenotypic screen; in the data active = inhibition above about 58%; tested in S. cerevisiae
Numbers without * were called inactive; ? = inconclusive; . = no result given.

SMILES | Rtt109 Vps75 | SKKanGAS inh | PHOSPHO1 block | TPT1 inhibitor | Platelet DG rel | WT yeast gro inh
Cc1cccc(Oc2nc(-c3ccncc3)nc3ccccc23)c1 | -2 | ? | 27 | -1 | 10 | .
Cc1ccc(S(=O)(=O)c2nc(Nc3nccs3)sc2Cl)cc1 | 4 | 20 | -5 | 20 | -3 | 62*
O=C1C(Cl)=C(N2CCOCC2)C(=O)N1c1ccccc1Cl | 162* | -4 | 1 | 0 | 3 | 4
CCOc1ccccc1CN1CCN(Cc2cn(C)nc2-c2ccccc2)CC1CCO (centres undefined) | 1 | -6 | 60* | -3 | -6 | -1
CN(C)CCCN(C(=O)c1sc2ccccc2c1Cl)c1nc2ccc(F)cc2s1 | 11 | 6 | -2 | 0 | -2 | 64*
FC(F)(F)c1ccc(Oc2ccc3ccccc3c2Br)nc1 | -8 | 63* | 6 | 2 | -3 | 81*
COc1ccccc1NC(=S)NNC(=O)c1nn(C)c(C)c1Br | 4 | -1 | -16 | -7 | 14 | 8
O=C(NCc1ccc(Cl)cc1)C(=O)NCC1OCCCN1S(=O)(=O)c1cccs1 (centres undefined) | 2 | 0 | 4 | 1 | -2 | .
CCOC(=O)CN1NC2(CCCC(C)C2)NC1=S (centres undefined) | 3 | 7 | 91* | 4 | 1 | 8
CCOc1ccc(CCNC(=O)CN2C(=O)COc3ccc(S(=O)(=O)N4CCOCC4)cc32)cc1 | -5 | -4 | 37 | -2 | -22 | .
O=C(CCNC(=O)C1CCN(S(=O)(=O)c2ccccc2)CC1)NCc1ccc(Cl)c(Cl)c1 | -4 | 0 | -12 | -3 | 58* | .
N#Cc1ccc(S(=O)(=O)N2CCc3[nH]c4ccc(F)cc4c3C2)cc1 | 54* | -11 | -10 | -3 | -1 | .
CCC(C)[C@H](NC(=O)C1CC(=O)N(c2ccc3c(c2)OCO3)C1)C(=O)NC1CCCCC1 (some centres undefined) | -1 | 0 | -34 | -14 | 5 | .
O=C(CSc1nnc(-c2ccncc2)o1)Nc1cc(Cl)ccc1C(=O)O | -11 | . | . | . | . | .
Cc1cc(C)c(COc2ccc(/C=N/n3c(C)n[nH]c3=S)cc2)c(C)c1 | -1 | ? | 8 | -3 | 16 | 91*
COc1cc(Nc2cccc[n+]2C)cc(OC)c1OC | 8 | 7 | 24 | 1 | 1 | .
CCCCNC(=O)Cn1cnc([N+](=O)[O-])n1 | . | -1 | 50 | 0 | 4 | -13
Cc1ccc(N(C(=O)c2csnn2)C(C(=O)NC2CCCCC2)c2ccccn2)cc1C (centres undefined) | -3 | -5 | 39 | 1 | . | .
CCSc1nnc(NC(=O)C2Cc3ccccc3CN2C(=O)c2ccco2)s1 (centres undefined) | -1 | 9 | 61* | 4 | 7 | -12
O=C(O)C(CCc1ccccc1)N1C(=O)c2ccccc2C1=O (centres undefined) | 0 | . | . | . | . | .
COc1cccc(CN2CCN(C(=O)C3CCC(=O)N(C4CCCC4)C3)CC2)c1 (centres undefined) | -6 | -2 | 23 | -3 | 2 | .
CSCCC(NS(=O)(=O)c1ccc(C)cc1)C(=O)N1CCN(S(=O)(=O)c2ccc(F)cc2)CC1 (centres undefined) | -20 | -6 | . | 1 | -2 | .
COc1cccc(-c2ccc(NC(=O)C3CCCN(Cc4cnn(C(C)C)c4)C3)cc2)c1 (centres undefined) | 10 | -1 | 36 | 4 | 4 | .
COCC(C)NC(=S)NCCc1ccc(Cl)cc1Cl (centres undefined) | -15 | -6 | -3 | 0 | -11 | 61*
CC1CCC2(CC1)NC(=O)N(NC(=O)c1ccc(OC(C)C)cc1)C2=O (centres undefined) | -1 | . | . | . | . | .
Cc1cc(NS(=O)(=O)c2c(C)[nH]c(=O)[nH]c2=O)ccc1Br | 1 | -1 | 31 | . | 0 | .
CCOC(=O)c1sc(NC(=O)CNCc2cccnc2)c(C(=O)OCC)c1C | -7 | 9 | 17 | -2 | -2 | -1
CC12CCC(c3c(C(=O)O)nn(-c4ccccc4)c31)C2(C)C (centres undefined) | 1 | 0 | 1 | 4 | 6 | 7
COc1ccc(C(=O)NC(=S)N2CCCC2)cc1 | -1 | -4 | -72 | 0 | -1 | .
O=C(Nc1ccc(S(=O)(=O)Nc2ncccn2)cc1)c1ccccc1Br | -1 | 2 | 40 | -1 | 2 | .
